The record followed here is PubChem BioAssay (NCI).

Assay [1] in a line: NCI Yeast Anticancer Drug Screen. Data for the rad50 strain (AID 155).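 Note: 0% = growth of vehicle-only cultures of the same strain.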 The settings on record: S. cerevisiae rad50 strain growth inhibition, stronger effect = higher value. The method, boiled down:
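Vehicle-treated cultures provide the reference for the growth inhibition reported for compound-exposed, repair-deficient yeast.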

Assay [2] can be described thus: NCI Yeast Anticancer Drug Screen. Data for the mec2-1 strain (AID 157). The settings on record: S. cerevisiae mec2-1 strain, stronger effect = higher value. Summed up: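 Vehicle-treated cultures served as reference for growth inhibition of compound-exposed mec2-1 yeast.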
Assay [3] in a line: NCI Yeast Anticancer Drug Screen. Data for the sgs1 mgt1 strain (AID 161).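 Note: 0% = growth of cultures given vehicle only.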 The settings on record: S. cerevisiae sgs1 mgt1 strain, stronger effect = higher value. The method, boiled down:
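Mutant yeast exposed to compound; growth scored against vehicle-only wells.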

Assay [4] in a line: NCI Yeast Anticancer Drug Screen. Data for the cln2 rad14 strain (AID 165).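 Note: 0% = growth equal to vehicle treated cultures.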 To be noted: S. cerevisiae cln2 rad14 strain, stronger effect = higher value. The method, boiled down:
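Each compound was tested on cln2 rad14 yeast. Inhibition of growth was calculated against vehicle-exposed controls.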

Assay [5] can be described thus: NCI Yeast Anticancer Drug Screen. Data for the bub3 strain (AID 167). The settings on record: S. cerevisiae bub3 mutant strain, stronger effect = higher value. Summed up: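 Mutant yeast screening strain plus compound; vehicle-treated cultures serve as the 0% inhibition reference.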
Assay [6] is described as follows: NCI Yeast Anticancer Drug Screen. Data for the mlh1 rad18 strain (AID 175). The settings on record: S. cerevisiae mlh1 rad18 strain growth inhibition, stronger effect = higher value. The method, boiled down:
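Vehicle-treated cultures served as the reference for growth inhibition in a yeast strain carrying DNA damage repair alterations exposed to each compound.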

The mark [7] stands for this setting: at 5.0 µM (retest, dose inferred, filed as 0.5).
[8] abbreviates: at 50.0 µM (retest, dose inferred, filed as 5.0).

Several values for one entry are separate records, joined by “and”; a condition that tells them apart may be missing. Identical values can stand only once. Compounds without any hit were thinned out: in the full panel of roughly 79,000, 15% have a hit. A structure can be active in one record and inactive in another. Activity calls are given as the source filed them. Cut-off read from the data, not from the text of the source: active = growth inhibition above about 70%; inactive = the rest.

Regarding `Cn1c(=O)c2[nH]cnc2n(C)c1=O.[CH2-]C(Cc1cccc2cc(C(=O)O)c(=O)oc12)OC.[Hg+2].[OH-]` (centres undefined), the growth inhibition is 1% (inactive) in assay [1] (setting [7]); 6% (inactive) in assay [1] (setting [8]); 46% (inactive) in assay [1] (at 50.0 µM); -3% (inactive) in assay [2] (setting [7]); 14% (inactive) in assay [2] (setting [8]); 96.7% (active) in assay [2] (at 50.0 µM). Also, the growth inhibition in assay [3] (setting [7]) is -6% (inactive); in assay [3] (setting [8]), 21% (inactive); in assay [3] (at 50.0 µM), 93.5% (active); in assay [4] (setting [7]), 25% (inactive); in assay [4] (setting [8]), -29% (inactive); in assay [4] (at 50.0 µM) it was 93.2% (active). The growth inhibition in assay [5] (setting [7]) was -20% (inactive); in assay [5] (setting [8]) it was -16% (inactive); in assay [5] (at 50.0 µM), 96.8% (active); in assay [6] (setting [7]), -7% (inactive); in assay [6] (setting [8]) it was 17% (inactive); in assay [6] (at 50.0 µM), 98.3% (active).

On to `Cc1cc(C)[n+](CCOc2ccc(/C(=C(/Cl)c3ccccc3)c3ccccc3)cc2)c(C)c1`, for which the growth inhibition in assay [1] (setting [7]) was 99% (active); in assay [1] (setting [8]), 99% (active); in assay [1] (at 50.0 µM), 91.7% (active); in assay [2] (setting [7]), 83% (active); in assay [2] (setting [8]) it was 83% (active); in assay [2] (at 50.0 µM), 91.9% (active). Also, the growth inhibition in assay [3] (setting [7]) is 73% (active); in assay [3] (setting [8]), 73% (active); in assay [3] (at 50.0 µM) it was 92.2% (active); in assay [4] (setting [7]) it was 97% (active); in assay [4] (setting [8]) it was 97% (active); in assay [4] (at 50.0 µM), 91.7% (active). Besides, the growth inhibition in assay [5] (setting [7]) is 67% (inactive); in assay [5] (setting [8]), 67% (inactive); in assay [5] (at 50.0 µM), 90% (active); in assay [6] (setting [7]), 82% (active); in assay [6] (setting [8]) it was 82% (active); in assay [6] (at 50.0 µM), 89.8% (active).

Take `CCC[CH2][Sn]1([CH2]CCC)[O]CC(c2ccccn2)C[O]1`: the growth inhibition in assay [1] (setting [7]) is 36% (inactive); in assay [1] (setting [8]) it was 98% (active); in assay [1] (at 50.0 µM), 87.2% (active); in assay [2] (setting [7]) it was 28% (inactive); in assay [2] (setting [8]) it was 98% (active); in assay [2] (at 50.0 µM) it was 90.7% (active). Further, the growth inhibition in assay [3] (setting [7]) is 34% (inactive); in assay [3] (setting [8]), 98% (active); in assay [3] (at 50.0 µM) it was 88.2% (active); in assay [4] (setting [7]), 21% (inactive); in assay [4] (setting [8]), 97% (active); in assay [4] (at 50.0 µM) it was 89.5% (active). The growth inhibition was 37% (inactive) in assay [5] (setting [7]); 99% (active) in assay [5] (setting [8]); 89% (active) in assay [5] (at 50.0 µM); 44% (inactive) in assay [6] (setting [7]); 98% (active) in assay [6] (setting [8]); 87.4% (active) in assay [6] (at 50.0 µM).

Take `C[C@@H]1CC[C@@]2(NC1)O[C@H]1C[C@H]3[C@@H]4CC[C@H]5C[C@@H](O)CC[C@]5(C)[C@H]4CC[C@]3(C)[C@H]1[C@@H]2C`: the growth inhibition in assay [1] (setting [7]) was 45% (inactive); in assay [1] (setting [8]), 98% (active); in assay [1] (at 50.0 µM), 92.8% (active); in assay [2] (setting [7]) it was 30% (inactive); in assay [2] (setting [8]) it was 98% (active); in assay [2] (at 50.0 µM), 93.5% (active). For the same compound, the growth inhibition was 61% (inactive) in assay [3] (setting [7]); 100% (active) in assay [3] (setting [8]); 93.9% (active) in assay [3] (at 50.0 µM); 46% (inactive) in assay [4] (setting [7]); 99% (active) in assay [4] (setting [8]); 92% (active) in assay [4] (at 50.0 µM). Further, the growth inhibition in assay [5] (setting [7]) was 46% (inactive); in assay [5] (setting [8]), 99% (active); in assay [5] (at 50.0 µM) it was 93.5% (active); in assay [6] (setting [7]), 31% (inactive); in assay [6] (setting [8]), 98% (active); in assay [6] (at 50.0 µM), 87.7% (active).

`C=Cc1ccccc1` (tested in a mixture with another compound): the growth inhibition in assay [1] (setting [7]) is -1% (inactive); in assay [1] (setting [8]) it was 2% (inactive); in assay [1] (at 50.0 µM), 16.1% (inactive) and 1.1% (inactive) and -7.7% (inactive); in assay [2] (setting [7]) it was -6% (inactive); in assay [2] (setting [8]), 0% (inactive); in assay [2] (at 50.0 µM), -1.35% (inactive) and 6.9% (inactive) and -3.75% (inactive). The growth inhibition in assay [3] (setting [7]) is -2% (inactive); in assay [3] (setting [8]) it was -1% (inactive); in assay [3] (at 50.0 µM) it was -11.2% (inactive) and -6.85% (inactive) and -12.4% (inactive); in assay [4] (setting [7]), -3% (inactive); in assay [4] (setting [8]), 3% (inactive); in assay [4] (at 50.0 µM), 1.25% (inactive) and -3.6% (inactive) and 2.15% (inactive). In addition, the growth inhibition is -5% (inactive) in assay [5] (setting [7]); -4% (inactive) in assay [5] (setting [8]); 23.4% (inactive) and 14.5% (inactive) and 6.1% (inactive) in assay [5] (at 50.0 µM); -1% (inactive) in assay [6] (setting [7]); 1% (inactive) in assay [6] (setting [8]); 12.4% (inactive) and 31.1% (inactive) and -6.6% (inactive) in assay [6] (at 50.0 µM).

As to `[Se]c1ncnc2nc[nH]c12`, the growth inhibition was 21% (inactive) in assay [1] (setting [7]); 57% (inactive) in assay [1] (setting [8]); 57.9% (inactive) in assay [1] (at 50.0 µM); 15% (inactive) in assay [2] (setting [7]); 37% (inactive) in assay [2] (setting [8]); 38.7% (inactive) in assay [2] (at 50.0 µM). Besides, the growth inhibition is 13% (inactive) in assay [3] (setting [7]); 41% (inactive) in assay [3] (setting [8]); 37.9% (inactive) in assay [3] (at 50.0 µM); 11% (inactive) in assay [4] (setting [7]); 23% (inactive) in assay [4] (setting [8]); 2.25% (inactive) in assay [4] (at 50.0 µM). Besides, the growth inhibition in assay [5] (setting [7]) is -2% (inactive); in assay [5] (setting [8]), 60% (inactive); in assay [5] (at 50.0 µM), 39.2% (inactive); in assay [6] (setting [7]), 17% (inactive); in assay [6] (setting [8]), 68% (inactive); in assay [6] (at 50.0 µM) it was 84.2% (active).

Take `Cc1cc(N(C)C)c2ccccc2[n+]1CCCCCCCCCC[n+]1c(C)cc(N(C)C)c2ccccc21`: the growth inhibition in assay [1] (setting [7]) is 92% (active); in assay [1] (setting [8]), 98% (active); in assay [1] (at 50.0 µM), 89.1% (active); in assay [2] (setting [7]), 98% (active); in assay [2] (setting [8]), 99% (active); in assay [2] (at 50.0 µM), 91.8% (active). For the same compound, the growth inhibition was 95% (active) in assay [3] (setting [7]); 99% (active) in assay [3] (setting [8]); 88.8% (active) in assay [3] (at 50.0 µM); 87% (active) in assay [4] (setting [7]); 96% (active) in assay [4] (setting [8]); 91% (active) in assay [4] (at 50.0 µM). The growth inhibition in assay [5] (setting [7]) is 94% (active); in assay [5] (setting [8]) it was 98% (active); in assay [5] (at 50.0 µM) it was 89.5% (active); in assay [6] (setting [7]), 97% (active); in assay [6] (setting [8]), 99% (active); in assay [6] (at 50.0 µM), 91.8% (active).

With `CC[C@@]1(O)C[C@H](OC2CC(N(C)C)C(OC3CC(O)C(OC4CCC(=O)C(C)O4)C(C)O3)C(C)O2)c2c(cc3c(c2O)C(=O)c2c(O)ccc(O)c2C3=O)[C@H]1C(=O)OC` (some centres undefined), the growth inhibition is 95% (active) and 89% (active) in assay [1] (setting [7]); 98% (active) in assay [1] (setting [8]); 88.1% (active) and 91.8% (active) in assay [1] (at 50.0 µM); 95% (active) and 78% (active) in assay [2] (setting [7]); 99% (active) in assay [2] (setting [8]); 91.2% (active) and 93.5% (active) in assay [2] (at 50.0 µM). Also, the growth inhibition in assay [3] (setting [7]) is 95% (active) and 87% (active); in assay [3] (setting [8]), 99% (active) and 98% (active); in assay [3] (at 50.0 µM), 89.8% (active) and 92.3% (active); in assay [4] (setting [7]), 91% (active) and 71% (active); in assay [4] (setting [8]), 97% (active); in assay [4] (at 50.0 µM), 88.7% (active) and 91.2% (active). Also, the growth inhibition in assay [5] (setting [7]) was 92% (active) and 67% (inactive); in assay [5] (setting [8]), 98% (active); in assay [5] (at 50.0 µM), 89.3% (active) and 92.3% (active); in assay [6] (setting [7]), 96% (active) and 80% (active); in assay [6] (setting [8]), 98% (active); in assay [6] (at 50.0 µM) it was 88.2% (active) and 91.7% (active).
